PubChem BioAssay (NCI)
Compounds without any hit were thinned out: in the full panel of roughly 83,000, 20% have a hit.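 Step 1: grow cells in 96-well plates. Step 2: add test compound at a single concentration. Step 3: incubate 48 h. Step 4: record percent growth.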 Values without a mark were called inactive. Activity calls are given as the source filed them. The calls were made as follows: active = growth percent below 10; inactive = the rest.

How the values were obtained:
Assay in all cases: NCI-60 one-dose screen, 48 h (100 = growth as untreated, 0 = no growth, -100 = all killed)
Conditions in all cases: 10 µM unless noted
T-47D breast = system: T-47D breast
BT-549 breast = system: BT-549 breast
MDA-MB-435 melanoma = system: MDA-MB-435 melanoma
SW-620 colon = system: SW-620 colon
MCF7 breast = system: MCF7 breast
HCT-116 colon = system: HCT-116 colon
HCC-2998 colon = system: HCC-2998 colon
KM12 colon = system: KM12 colon

Compound | growth (T-47D breast) | growth (BT-549 breast) | growth (MDA-MB-435 melanoma) | growth (SW-620 colon) | growth (MCF7 breast) | growth (HCT-116 colon) | growth (HCC-2998 colon) | growth (KM12 colon)
Clc1nc2ccccc2nc1-c1nnc(C2CCCCC2)o1 | 86% | 138% | 99.1% | 97.2% | 37.4% | 101% | 104% | 94.1%
C#C[C@]1(O)CC[C@H]2[C@@H]3CC=C4c5sc(-c6cccc(O)c6)nc5CC[C@]4(C)[C@H]3CC[C@@]21C | 1.25% (active) | -22.8% (active) | -51.4% (active) | -52.8% (active) | -28% (active) | -37.6% (active) | -24.8% (active) | -28.9% (active)
CN(C)CCN(C)c1ccc2ncc(C#Cc3cncc(C(=O)Nc4ccc(CN5CCN(C)CC5)c(C(F)(F)F)c4)c3)n2n1 | 101% | 111% | 48.4% | -44.9% (active) | -63.7% (active) | -85.9% (active) | 33.9% | -39.8% (active)
COc1c(N2CC3CCCNC3C2)c(F)cc2c(=O)c(C(=O)N/N=C/c3ccc(Br)cc3)cn(C3CC3)c12 (stereo not given) | 84.3% | 114% | 84.7% | 89.6% | 52.4% | 50.5% | 92.2% | 97.3%
CCCn1cnc2c(c1=N)C(c1ccc(Cl)cc1)c1sc3c(CC)cccc3c1O2 (stereo not given) | 10.2% | 41.3% | -35.4% (active) | 25.5% | 17% | 12.1% | 17.8% | 15.6%
COc1cc(OC)c(S(N)(=O)=O)cc1C(C)=O | 98.3% | 115% | 107% | 113% | 89.8% | 114% | 106% | 104%
C=C(C)[C@@H]1CC[C@]2(C(=O)NCCCCCN(CCC#N)CCC#N)CC[C@]3(C)[C@H](CC[C@@H]4[C@@]5(C)CCC(=O)C(C)(C)[C@@H]5CC[C@]43C)[C@@H]12 | 106% | 92.9% | 99.7% | 97.4% | 86.2% | 95.5% | 110% | 101%
CCC(NC(c1cc2cccc3ccc4cccc1c4c32)c1nnnn1C(C)(C)C)C1CCCCC1 (stereo not given) | 74.6% | 50.5% | 60% | 61.5% | 48.2% | 40.6% | 90.3% | 67.8%
Cc1cc(C(NC(=O)CCCCCNc2cccc3c2C(=O)N(C2CCC(=O)NC2=O)C3=O)c2ccc3c(c2)OC(F)(F)O3)c(O)c2ncccc12 (stereo not given) | 67.6% | 36.6% | 27.8% | 40.2% | 29.5% | 27.8% | 79.2% | 39.9%
CC[C@]12C=CCN3CC[C@@]4(c5cc(NC(=O)COc6cc(O)c7c(=O)cc(-c8ccccc8)oc7c6)c(OC)cc5N(C)[C@H]4[C@@](O)(C(=O)OC)[C@@H]1OC(C)=O)[C@@H]32 | -60.5% (active) | -36.2% (active) | -44.7% (active) | 7.84% (active) | -44.3% (active) | -89.2% (active) | -98.2% (active) | -82.2% (active)
CCNC(=O)N1CCc2cc(OC)c(OCCc3ccc(OC)nc3)cc2C1c1ccc(OC)cc1C (stereo not given) | 49% | 29.2% | 15% | 16% | 22.2% | 14.4% | 42.8% | 21.2%
COc1ccc2c(c1)c(CC(=O)[Se]CCC#N)c(C)n2C(=O)c1ccc(Cl)cc1 | 66.7% | -59.8% (active) | -13.4% (active) | 2.84% (active) | 2.34% (active) | -16.9% (active) | 75.6% | 26.5%
Cc1ccc(-c2cc3nc(C(Cl)Cl)nc(-c4ccco4)n3n2)cc1 | 21.2% | 86.5% | 18.1% | 8.55% (active) | 3.51% (active) | 1.68% (active) | -50% (active) | -21.3% (active)
CN1CCN(Cc2ccc(NC(=O)c3cncc(C#Cc4cnc5ccc(OCC(C)(C)O)nn45)c3)cc2C(F)(F)F)CC1 | -17.6% (active) | -20.1% (active) | -86.8% (active) | -16.1% (active) | -66.3% (active) | -51% (active) | -34.3% (active) | 1.72% (active)
COc1ccc(NCc2cn(-c3ccc(C(=O)O)cc3)nc2-c2cc(C(F)(F)F)cc(C(F)(F)F)c2)cc1 | 76.6% | 110% | 101% | 102% | 90.9% | 95.2% | 104% | 99.8%
C=C=COc1cccc(/C(N)=N/C(N)=N/c2nc3ccccc3s2)c1 | 63.1% | 56% | 77.8% | 94.9% | 93.1% | 25.1% | 102% | 71.1%
CC(Nc1c(C#N)cnc2ccc(-c3cnc(N)nc3)cc12)c1ccccc1 (stereo not given) | 9.18% (active) | 4.06% (active) | 15.5% | 18.2% | 8.42% (active) | 10.7% | 8.61% (active) | 10.8%
COc1ccc(N2C(=O)c3cc(Cl)ccc3NC2SCc2ccccc2)cc1 (stereo not given) | 88.1% | 97.5% | 94.5% | 103% | 85.4% | 73.8% | 106% | 96.9%
CCOC(=O)c1c(Nc2ccccc2)nn2c(-c3ccccc3)ccnc12 | 91% | 145% | 96.1% | 105% | 91.8% | 86.7% | 97.1% | 88.9%
c1n[nH]cc1-c1nc2ccc3[nH]ncc3c2c2c1CCCC2 | 15.7% | -18.9% (active) | 1.93% (active) | 6.24% (active) | 3.93% (active) | -3.08% (active) | 33.5% | 5.28% (active)
Cn1cc(-c2nc(N)nnc2-c2c[nH]c3ccc(Br)cc23)c2cc(Br)ccc21 | 32.2% | 48.8% | 11.6% | 29.2% | 30.6% | 17.6% | 81.9% | 27.6%
Cn1ccnc1C(=O)/C=C/c1ccc(CNC(=O)c2c(F)c(F)c(F)c(F)c2F)cc1 | 41.4% | 74.1% | 64.7% | 38.2% | 19.4% | 4.78% (active) | 90.7% | 23.2%
N#Cc1cnc2ccc(-c3cnc4[nH]ncc4c3)cc2c1N1CCc2cc(F)c(Cl)cc21 | -2.57% (active) | 20.1% | -10.2% (active) | 17.9% | -2.16% (active) | 8.48% (active) | -11.8% (active) | 14%
Oc1cccc2ccc(-c3nnc(SCc4ccc(O)c5ncccc45)n3-c3ccccc3)nc12 | 9.55% (active) | 26.1% | 17% | 16.4% | 6.09% (active) | 10.5% | 28.2% | 10.9%
CCCCCc1ccc(S(=O)(=O)Nc2cc(-c3csc(NC(=O)CN4CCN(C)CC4)n3)ccc2N2CCN(C)CC2)cc1 | -49.9% (active) | 77.5% | -78.6% (active) | -55.1% (active) | -85.9% (active) | -70.9% (active) | -25.2% (active) | 38.9%
CC1=N[C@@H]2CN(C(=O)OC(C)(C)C)C[C@@H]2n2c1cc1ccccc1c2=O | 98.8% | 144% | 108% | 107% | 95.6% | 103% | 107% | 97.5%
Nc1nc(N)c2c(n1)NC(c1ccc(C(F)(F)F)cc1)CC(c1ccc(Nc3nc(NCCO)nc(N4CCOCC4)n3)cc1)=N2 (stereo not given) | 62.7% | 76.3% | 65.9% | 56.7% | 33.7% | 35.8% | 86.4% | 51.2%
Cc1nc2ncc(-c3ccc4ncnc(NCc5ccccc5)c4c3)cc2[nH]1 | 1.3% (active) | 57.3% | 82.1% | 82.3% | 27.1% | 77.8% | 79.2% | 77.8%
COc1cc(OC)c(S(N)(=O)=O)cc1C(=O)/C=C/c1ccc(Cl)cc1 | 26.1% | 1.01% (active) | 16.7% | -39.9% (active) | 5.69% (active) | 7.77% (active) | 1.39% (active) | 1.9% (active)
CCO/C=N/C1=C(C#N)C(c2ccc(OC)cc2)c2sc3c(C)cccc3c2O1 (stereo not given) | 34.5% | 35.2% | -21.5% (active) | 33.5% | 23.5% | 12% | 21.1% | 19%
